We go through 4 compounds from PubChem BioAssay (NCATS).

Results filed as inconclusive are left out. A call without a number means that no potency is given here. The source made the active and inactive calls. Calls come from the whole dose curve; as a rule, active = well fitted inhibition curve with a large enough effect; inconclusive = small, poorly fitted or top-dose-only effect, or effect the other way; inactive = flat fitted curve, though single readings scatter.

ATP-dependent 6-phosphofructokinase (Trypanosoma brucei brucei), sequence (O15648 whole entry, looked up): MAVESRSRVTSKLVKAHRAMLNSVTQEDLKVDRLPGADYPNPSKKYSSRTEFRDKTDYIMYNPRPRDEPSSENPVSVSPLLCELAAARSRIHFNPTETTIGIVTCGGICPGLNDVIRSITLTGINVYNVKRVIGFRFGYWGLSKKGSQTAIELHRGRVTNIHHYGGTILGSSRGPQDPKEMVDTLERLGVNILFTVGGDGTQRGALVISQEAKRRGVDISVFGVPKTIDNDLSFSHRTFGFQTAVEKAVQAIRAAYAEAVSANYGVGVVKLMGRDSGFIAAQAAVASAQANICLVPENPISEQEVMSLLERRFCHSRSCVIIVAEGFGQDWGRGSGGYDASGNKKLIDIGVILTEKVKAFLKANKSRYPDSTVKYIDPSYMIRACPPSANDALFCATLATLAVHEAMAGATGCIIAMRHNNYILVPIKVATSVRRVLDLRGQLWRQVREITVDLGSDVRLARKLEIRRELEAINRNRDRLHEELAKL

The assay concerns the target ATP-dependent 6-phosphofructokinase (Trypanosoma brucei brucei) (UniProt O15648). The assay can be described thus: qHTS Assay to Find Inhibitors of T. brucei phosphofructokinase: hit validation (AID 492961).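 Note: luminescence reports ADP formed as PFK phosphorylates fructose-6-phosphate with ATP.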 Conditions: T. brucei PFK, ADP-Glo luminescence; series mostly up to 51.4 µM. An outline of the steps: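 Reaction: 0.1 M triethanolamine pH 8.0, 5 mM MgCl2, F6P 0.5 mM, ATP 0.1 mM, PFK 1.25 nM, 45 min RT. Read-out: ADP-Glo luminescence. Analysis: concentration-response fits, classed by r2 and efficacy.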
Take `O=C(CCCCCCCCCCCCC1CCCC1)Nc1ccc(S(=O)(=O)c2ccc(NC(=O)CCCCCCCCCCCCC3CCCC3)cc2)cc1`: the Potency result was “inactive”. Take `O=P(O)(O)O`: the Potency entry is “inactive”. Regarding `COc1ccc2nc(NC(=O)Nc3ccccc3)sc2c1`, the Potency result was “inactive”. With `CCOC(=O)c1c[nH]c2cc(OCC(C)C)c(OCC(C)C)cc2c1=O`, the Potency result is “inactive”.
